14-3-3 Bad PPI = inhibitors of 14-3-3 zeta/Bad binding, primary screen, biochemical, TR-FRET, bovine 14-3-3 zeta | 14-3-3 protein zeta/delta (Bos taurus), P63103 | TR-FRET 14-3-3zeta/Dy647-pBad peptide displacement, 1 h | inhibition, % at 21.7 µM | 220,000 tested, 0.71% active;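 active = inhibition above about 70%, limit read from the data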
Target sequence (P63103 whole entry, looked up): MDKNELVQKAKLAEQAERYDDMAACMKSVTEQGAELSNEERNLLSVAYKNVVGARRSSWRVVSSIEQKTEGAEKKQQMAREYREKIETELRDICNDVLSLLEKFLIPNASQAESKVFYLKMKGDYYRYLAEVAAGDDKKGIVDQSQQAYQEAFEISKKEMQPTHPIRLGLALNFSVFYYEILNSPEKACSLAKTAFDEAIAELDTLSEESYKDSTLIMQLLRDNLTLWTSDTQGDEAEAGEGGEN
Mcl1 Bid PPI = Mcl-1/Bid binding inhibitors, primary screen, biochemical, TR-FRET, 1536-well. Induced myeloid leukemia cell differentiation protein Mcl-1 (Homo sapiens), Q07820. 220,000 tested, 0.97% active. inhibition, % at 21.7 µM. TR-FRET Mcl-1/Bid-Dy647 peptide binding. AID 1021, 2008;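 active = compounds that cut the binding signal by more than half at the single screening dose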;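 also: His-tagged Mcl-1 with europium anti-His antibody binding Bid BH3 peptide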
Bim-Mcl-1 = inhibitors of Bim peptide binding to Mcl-1, primary screen, biochemical, bead-based flow cytometry, multiplex. 190,000 tested, 0.1% active. Induced myeloid leukemia cell differentiation protein Mcl-1 (Homo sapiens), Q07820. Bim peptide-Mcl-1 binding. inhibition, % at 10 µM; in the data active = inhibition above about 40%
eIF4E 4G PPI = eIF4E–eIF4G protein interaction inhibitors, primary screen, biochemical, uHTS, TR-FRET, eIF4GI fragment; TR-FRET eIF4E-eIF4GI(517-606) binding, 2 h; inhibition, % at 21.7 µM; 220,000 tested, 0.37% active
Mcl1-Noxa inh = Mcl-1/Noxa binding inhibitors, primary screen, biochemical, TR-FRET, 1536-well; Induced myeloid leukemia cell differentiation protein Mcl-1 (Homo sapiens), Q07820; TR-FRET Mcl-1/Noxa peptide binding, 2 h; inhibition, % at 21.7 µM; 220,000 tested, 1.5% active;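 active = compounds that cut the protein-peptide binding signal by more than 50% relative to plate controls in a single-dose test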;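 also: His-tagged Mcl-1 with rhodamine Noxa BH3 peptide and terbium anti-His antibody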
NCF1 inh = p47phox/p22phox peptide binding inhibitors, primary screen, biochemical, uHTS, NADPH oxidase regulatory subunit; fluorescence polarization, 2 h; inhibition, % at 24.7 µM; 220,000 tested, 0.53% active; AID 1274, 2008; Neutrophil cytosol factor 1 (Homo sapiens), P14598
Target sequence (P14598 whole entry, looked up): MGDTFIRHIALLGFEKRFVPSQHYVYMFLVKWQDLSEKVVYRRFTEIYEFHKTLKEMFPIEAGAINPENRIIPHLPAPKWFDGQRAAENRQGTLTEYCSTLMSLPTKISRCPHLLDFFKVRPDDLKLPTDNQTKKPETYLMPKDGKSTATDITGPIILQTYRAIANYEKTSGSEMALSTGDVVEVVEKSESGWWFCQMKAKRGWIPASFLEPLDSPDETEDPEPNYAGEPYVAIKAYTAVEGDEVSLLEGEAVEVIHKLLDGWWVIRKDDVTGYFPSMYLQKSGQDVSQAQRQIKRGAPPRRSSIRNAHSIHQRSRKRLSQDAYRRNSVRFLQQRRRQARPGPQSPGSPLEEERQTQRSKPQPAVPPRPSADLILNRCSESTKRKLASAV
Each line names hits and unclear results; the compound was inactive in the other large screens; [ ] = dose if it differs, or a comment. Hits are enriched below; roughly 3.3% of the tested compounds scored in any of these assays.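 The calls were made as follows, unless noted: active = inhibition above about 30% (limit read from the data); inactive = the rest.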

CCc1c(C(=O)Nc2cc(C)ccc2OC)[nH]c(C)c1C(C)=O	Mcl1 Bid PPI 96
C=CCNCCCOc1ccc(C(C)(C)c2ccccc2)cc1	Mcl1 Bid PPI 52.4
Cc1c(NC(=O)C(C)OC(=O)CCc2ccccc2)c(=O)n(-c2ccccc2)n1C (centres undefined)	none
Cc1ccccc1C(=O)NNC(=O)/C=C/c1ccccc1	none
CC(C)CC(=O)NC(=S)N(Cc1ccccc1)Cc1ccccc1	Mcl1-Noxa inh 56
Cc1ccc2nc(SC(C)C(=O)NC3CCCc4ccccc43)[nH]c2c1 (centres undefined)	Mcl1 Bid PPI 84.0
CCOC(=O)c1c(CSc2ccccc2)n(C)c2ccc(O)c(CN3CCOCC3)c12	none
Cc1cccc(NC(=O)CN2C(=O)S/C(=C\c3ccc(-c4cccc(C(=O)O)c4C)o3)C2=O)c1	none
O=C(O)c1ccc(CS(=O)(=O)Cc2ccccc2F)o1	Mcl1 Bid PPI 92
CCOC(=O)C1CCCN(c2nc(C)nc3c2oc2ccccc23)C1 (centres undefined)	14-3-3 Bad PPI 82.8
Cc1ccc(-n2c(SCC(=O)NCCN3C(=O)CSC3=O)nnc2-c2ccccc2)cc1C	Mcl1 Bid PPI 52
COc1ccc(N2CCN(C(CNC(=O)C(=O)NCc3ccc4c(c3)OCO4)c3ccco3)CC2)cc1 (centres undefined)	none
COCCn1nnnc1CN1CCOCC1	14-3-3 Bad PPI 75
O=C(N/N=C/c1ccc2c(c1)OCO2)c1sc2cccc(Cl)c2c1Cl	none
O=C(N/N=C/c1ccc2c(c1)OCO2)c1sc2cc(Cl)ccc2c1Cl	Mcl1 Bid PPI 51, eIF4E 4G PPI 30, NCF1 inh 31
Cc1ccc(-c2nn3c(C)nnc3s2)cc1NC(=O)c1ccc(-c2ccc(Cl)cc2Cl)o1	14-3-3 Bad PPI 86[fluorescence artefact?]
N#Cc1cccc(NC(=O)CSc2ccc3c4c(cccc24)C(=O)c2ccccc2-3)c1	Mcl1 Bid PPI 73.8, NCF1 inh 40.2
Cc1nc(CS(=O)(=O)c2ccccn2)sc1C(=O)NNC(=O)c1ccc(Cl)cc1	none (no result: Bim-Mcl-1)
O=C(Oc1cccc2c(=O)[nH]ccc12)c1ccccc1	14-3-3 Bad PPI 78.1
CSc1cnn(Cc2ccccc2)c(=O)c1SCc1ccccc1	Mcl1-Noxa inh 99
C/C(=N\NC(=O)COc1ccc(C(C)(C)C)cc1)c1ccc(OC(F)F)cc1	none
Cn1c(=O)c2cc(S(=O)(=O)Nc3cc(C(=O)O)cc(C(=O)O)c3)ccc2n(C)c1=O	Bim-Mcl-1 46
COC(=O)c1sccc1NC(=O)c1c(C)noc1C	none
O=C(CCc1nnc(-c2ccc3c(c2)OCO3)o1)N1CCC(c2ccc(F)cc2)C1 (centres undefined)	none
O=C(CC1Sc2ccccc2NC1=O)NCc1ccccc1 (centres undefined)	none (no result: Bim-Mcl-1)
O=C(CSc1nc2cc([N+](=O)[O-])ccc2n1-c1ccccc1)NCc1ccc2c(c1)OCO2	Mcl1-Noxa inh 58
CC(C)(C)c1ccc(NC(=S)NCCc2ccccn2)cc1	Mcl1 Bid PPI 50.6 (no result: Bim-Mcl-1)
Cc1ccc(O)c(C(CC(=O)NC2CCCCC2)c2ccccc2)c1 (centres undefined)	none
Cc1cc(-c2ccco2)n2c(nc3ccccc32)c1C#N	Mcl1 Bid PPI 96
CCO[C@H]1OC(C(=O)NCc2nc3ccccc3[nH]2)=C[C@@H](C)[C@@H]1CCCO	none
N#CC(C#N)=C1c2cc(S(N)(=O)=O)ccc2-c2ccc(S(N)(=O)=O)cc21	14-3-3 Bad PPI 81.2
CSc1cnn(-c2ccccc2)c(=O)c1SC	none (no result: Mcl1-Noxa inh)
Cc1oc(-c2ccc(Cl)cc2)cc1-c1nn2c(-c3ccoc3C)nnc2s1	Mcl1 Bid PPI 55, Mcl1-Noxa inh 89
Cc1ccc(CNc2nc(C)nc3sc4c(c23)CCC4)cc1	Mcl1 Bid PPI 91.2
Cc1cc(N)nc(C)c1C#N	none
Cc1noc(C)c1COc1cccc(C(=O)NC(C)(C)C)c1	none
Cc1ccccc1NC(=O)N1CCN(C/C=C/c2ccccc2)CC1	none
COc1ccc(N2CSC3=C(C#N)C(c4cc(OC)c(OC)cc4OC)CC(=O)N3C2)c(OC)c1 (centres undefined)	NCF1 inh 33
Oc1ccc(Nc2nc3ccccc3nc2Nc2ccc(O)cc2)cc1	Mcl1-Noxa inh 82, NCF1 inh 66
O=C(Nc1ccc2c(c1)OCCO2)c1cccc2nc3ccccc3nc12	Mcl1-Noxa inh 62
COc1ccccc1NC(=O)CC(c1ccc(OC(C)C)cc1)c1ccccc1OC (centres undefined)	none
CC(=O)NC(CC(=O)O)c1ccc([N+](=O)[O-])cc1 (centres undefined)	none (no result: Bim-Mcl-1)
Cc1cccc(N(Cc2cc3ccccc3[nH]c2=O)S(C)(=O)=O)c1	none
CCOC(=O)c1c(C)[nH]c(C2=NNC(=Nc3cccc(Cl)c3)SC2)c1C	none
CSc1ccc(/C=N/NC(=O)CN2CCN(Cc3ccccc3Cl)CC2)cc1	none
CCOC(=O)C1=C(O)/C(=C\c2ccc(CNC(=O)C(=O)Nc3ccccc3)o2)N=C1C	Mcl1-Noxa inh 96
N#CCCN(C(=O)COC(=O)c1ccc(CNS(=O)(=O)c2ccc(F)c(Cl)c2)cc1)c1ccc(F)cc1	none
CC(C)CN(C(=O)COC(=O)c1ccc(-c2ccccc2)cc1)C1CCS(=O)(=O)C1 (centres undefined)	none
O=C(CCCOc1ccc(Cl)cc1Cl)Nc1cccnc1	14-3-3 Bad PPI 78.4
C=CCn1c(SC(C)CC)nc(O)cc1=O (centres undefined)	none
COC(=O)c1ccc(C2Nc3cccc4cccc(c34)N2)cc1	none
O=c1[nH]c2c(s1)C(c1cccnc1)C1C3CCC(C3)C1S2 (centres undefined)	none (no result: Bim-Mcl-1)
Cc1cc(NS(=O)(=O)c2ccc(Nc3nc(-c4sc(NC(=O)c5ccccc5)nc4C)cs3)cc2)no1	Mcl1-Noxa inh 117
COC(=O)c1ccc(Cn2nc([N+](=O)[O-])c(Br)c2C)cc1	none (no result: Bim-Mcl-1)
O=[N+]([O-])c1ccc2[nH]c(O)c(N=NC(=S)Nc3cccnc3)c2c1	Mcl1-Noxa inh 100 (no result: Bim-Mcl-1)
CCCc1nc(SC)[nH]c(=O)c1C	none (no result: Bim-Mcl-1)
COc1cccc(/C=C/C(=O)c2ccc(NC3=NCCCS3)cc2)c1	Mcl1-Noxa inh 57
CCOC(=O)c1cc(-c2ccc(N3CCOCC3)cc2)nn1-c1ccccc1C(=O)O	eIF4E 4G PPI 38.1 (no result: Bim-Mcl-1)
O=C(NCC1CCCO1)/C(=C/c1cn(-c2ccccc2)nc1-c1cccnc1)NC(=O)c1ccccc1 (centres undefined)	none
Cc1cccc(/C=C/C(=O)c2ccc(NC3=NCCCS3)cc2)c1	Mcl1-Noxa inh 88
Clc1ccc(-c2nnc3sc(-c4ccc(Br)o4)nn23)c(Cl)c1	none
O=C(CSc1nnc(SCc2ccc(Cl)cc2)s1)N/N=C/c1c[nH]c2ccccc12	14-3-3 Bad PPI 90[fluorescence artefact?], Mcl1 Bid PPI 92, Mcl1-Noxa inh 65, NCF1 inh 43

Screening data: PubChem, several laboratories
